# Experimental data as given in the supplement of paper PMC8728848.
# Only a selection was taken, and the strongest signals are over-represented in it overall.
# B1: Surfactant Protein D (Human); Neck + Carbohydrate Recognition Domain (NCRD) (Homo sapiens) (protein)
# chain: MLLFLLSALVLLTQPLGYLEAEMKTYSHRTMPSACTLVMCSSVESGLPGRDRDGREGPRGEKGDPGLPGAAGQAGMPGQAGPVGPKGDNGSVGEPGPKGDTGPSGPPGPPGVPGPAGREGALGKQGNIGPQGKPGPKGEAGPKGEVGAPGMQGSAGARGLAGPKGERGVPGERGVPGNTGAAGSAGAMGPQGSPGARGPPGLKGDKGIPGDKGAKGESGLPDVASLRQQVEALQGQVQHLQAAFSQYKKVELFPNGQSVGEKIFKTAQFVKPFTEAQLLCTQAGGQLASPRSAAENAALQQLVVAKNEAAFLSMTDSKTEGKFTYPTGESLVYSNWAPGEPNDDGGSEDCVEIFTNGKWNDKACGEKRLVVCEF
# Assays:
# Experiment in all cases: glycan array binding signal (z-score within array); higher = stronger binding
# Conditions in all cases: glycan notation: IUPAC condensed, linker removed; mutation: R343K
# Fuc(a1-2)Gal = target: Fuc(a1-2)Gal
# Method in brief: (§1)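 Columns mapping to the same glycan were averaged after glycan names were converted to IUPAC-condensed notation. The data come from 3228 arrays in the Consortium for Functional Glycomics database, limited to those with an available protein sequence. Binding is reported as a within-array Z-score averaged across arrays of one protein sequence and across linkers.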
# [1] = target: Fuc(a1-2)Gal(b1-4)GlcNAc(b1-3)Gal(b1-4)GlcNAc(b1-3)Gal(b1-4)GlcNAc
# Method in brief: as §1
# [2] = target: Fuc(a1-2)[GalNAc(b1-3)]Gal
# Method in brief: as §1
# [3] = target: Fuc(a1-3)[Gal(b1-4)]GlcNAc(b1-2)Man(a1-6)[Gal(b1-4)GlcNAc(b1-2)Man(a1-3)]Man(b1-4)GlcNAc(b1-4)GlcNAc
# Method in brief: as §1
# [4] = target: Fuc(a1-3)[Gal(b1-4)]GlcNAc(b1-4)Gal(b1-4)[Fuc(a1-3)]GlcNAc
# Method in brief: as §1
# [5] = target: Gal(b1-3)GalNAc(b1-3)Gal(a1-4)Gal(b1-4)Glc
# Method in brief: as §1
# [6] = target: Gal(b1-4)GalNAc(a1-3)[Fuc(a1-2)]Gal(b1-4)GlcNAc
# Method in brief: as §1
# [7] = target: Gal(b1-4)GlcNAc(a1-6)Gal(b1-4)GlcNAc
# Method in brief: as §1
# [8] = target: Gal(b1-4)GlcNAc(b1-6)GalNAc
# Method in brief: as §1
# Gal3S(b1-3)GlcNAc = target: Gal3S(b1-3)GlcNAc
# Method in brief: as §1
# [9] = target: Gal3S(b1-3)[Fuc(a1-4)]GlcNAc
# Method in brief: as §1
# Glc(b1-4)Glc = target: Glc(b1-4)Glc
# Method in brief: as §1
# GlcA(b1-6)Gal = target: GlcA(b1-6)Gal
# Method in brief: as §1
# [10] = target: GlcNAc(b1-2)Gal(b1-3)GalNAc
# Method in brief: as §1
# [11] = target: Man(a1-2)Man(a1-3)[Man(a1-2)Man(a1-6)]Man
# Method in brief: as §1
# [12] = target: Man(a1-2)Man(a1-3)[Man(a1-2)Man(a1-6)]Man(a1-6)[Man(a1-2)Man(a1-2)Man(a1-3)]Man
# Method in brief: as §1
# [13] = target: Man(a1-2)Man(a1-3)[Man(a1-6)]Man(a1-6)[Man(a1-2)Man(a1-3)]Man(b1-4)GlcNAc(b1-4)GlcNAc
# Method in brief: as §1
# [14] = target: Man(a1-3)[Man(a1-6)]Man(a1-6)[Man(a1-2)Man(a1-3)]Man(b1-4)GlcNAc(b1-4)GlcNAc
# Method in brief: as §1
# [15] = target: Man(a1-3)[Man(a1-6)]Man(a1-6)[Man(a1-3)]Man
# Method in brief: as §1
# [16] = target: Neu5Ac(a2-3)Gal(b1-3)GalNAc(b1-3)Gal(a1-4)Gal(b1-4)Glc
# Method in brief: as §1
# [17] = target: Neu5Ac(a2-3)Gal(b1-3)GalNAc6S
# Method in brief: as §1
# [18] = target: Neu5Ac(a2-3)Gal(b1-3)GlcNAc
# Method in brief: as §1
# [19] = target: Neu5Ac(a2-3)Gal(b1-4)GlcNAc(b1-3)Gal(b1-4)GlcNAc(b1-3)Gal(b1-4)GlcNAc
# Method in brief: as §1
# [20] = target: Neu5Ac(a2-6)GalNAc(b1-4)GlcNAc
# Method in brief: as §1
# [21] = target: Neu5Ac9Ac(a2-6)Gal(b1-4)GlcNAc
# Method in brief: as §1
# [22] = target: Neu5Gc(a2-6)Gal(b1-4)GlcNAc
# Method in brief: as §1
binder,measurement,setting,value
B1,glycan array binding signal (z-score),Fuc(a1-2)Gal,-0.147
same,glycan array binding signal (z-score),[1],-0.143
same,glycan array binding signal (z-score),[2],-0.145
same,glycan array binding signal (z-score),[3],-0.147
same,glycan array binding signal (z-score),[4],-0.157
same,glycan array binding signal (z-score),[5],-0.147
same,glycan array binding signal (z-score),[6],-0.145
same,glycan array binding signal (z-score),[7],-0.153
same,glycan array binding signal (z-score),[8],-0.151
same,glycan array binding signal (z-score),Gal3S(b1-3)GlcNAc,-0.155
same,glycan array binding signal (z-score),[9],-0.153
same,glycan array binding signal (z-score),Glc(b1-4)Glc,-0.153
same,glycan array binding signal (z-score),GlcA(b1-6)Gal,-0.146
same,glycan array binding signal (z-score),[10],-0.159
same,glycan array binding signal (z-score),[11],5.42
same,glycan array binding signal (z-score),[12],10.9
same,glycan array binding signal (z-score),[13],5.1
same,glycan array binding signal (z-score),[14],7.96
same,glycan array binding signal (z-score),[15],5.92
same,glycan array binding signal (z-score),[16],-0.155
same,glycan array binding signal (z-score),[17],-0.156
same,glycan array binding signal (z-score),[18],-0.142
same,glycan array binding signal (z-score),[19],-0.143
same,glycan array binding signal (z-score),[20],-0.155
same,glycan array binding signal (z-score),[21],-0.15
same,glycan array binding signal (z-score),[22],-0.155
